Test results taken from PubChem BioAssay (EPA / NIEHS).
Values joined by “and” are separate entries in the source; they are usually repeats but may differ in a detail not shown here. Equal entries are not always repeated. Records with an inconclusive call do not appear. Some structures have more than one record in an assay (separate samples or runs), and their calls can disagree. Active and inactive are the calls of the source. How the source made its calls, unless noted: active means hit-call score of the fitted dose curve at least 0.9, where 1 is the maximum; inconclusive means response in the unintended direction; inactive means score below 0.9.

Tests used:
[1] = target: Androgen receptor (Homo sapiens) (UniProt P10275); test: ATG_AR_TRANS: Attagene TRANS-FACTORIAL HepG2 Assay for human Androgen Receptor (AR) (AID 2282973); conditions: HepG2 Attagene TRANS-FACTORIAL AR reporter transcription
Summary of the method: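 HepG2 cells transiently transfected with AR-Gal4 chimera and GAL4-UAS reporter units; chemical exposure 24 h. Reporter mRNA quantified by RT-PCR with fluorescent labelling and capillary electrophoresis; gain-of-signal fitted against DMSO.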

[2] = Tanguay_ZF_120hpf_MUSC: Oregon State University Tanguay Lab 120 Hour Post-fertilization zebrafish Assay for Muscle Malformation (AID 2284401; active means hit-call score of the fitted dose curve at least 0.9, where 1 is the maximum; inactive means score below 0.9)
Summary of the method: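 Dechorionated Tropical 5D wild-type zebrafish embryos exposed statically from 6 to 120 hpf at 28C, one per well, in 0.64% DMSO. Muscle malformation scored present/absent by brightfield microscopy at 120 hpf, fitted against DMSO.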

[3] = target: Cytochrome P450 2C18 (Homo sapiens) (UniProt P33260); test: NVS_ADME_hCYP2C18: NovaScreen (NVS) CYP450-related Enzyme Activity (ADME) Assay for human CYP2C18 (AID 2283103; active means hit-call score of the fitted dose curve at least 0.9, where 1 is the maximum; inactive means score below 0.9)
Summary of the method: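 Cell-free recombinant human CYP2C18 with fluorogenic substrate; fluorescence intensity read 0.5 h after dosing. Single-point screen at 10 uM in duplicate, then concentration-response up to 20 uM; loss of signal fitted against acetonitrile baseline.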

[4] = target: human CYP2C8, CYP2C8 (gene 1558) (UniProt P10632); test: NVS_ADME_hCYP2C8: NovaScreen (NVS) CYP450-related Enzyme Activity (ADME) Assay for human CYP2C8 (AID 2283104; active means hit-call score of the fitted dose curve at least 0.9, where 1 is the maximum; inactive means score below 0.9)
Summary of the method: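 Recombinant human CYP2C8 with fluorogenic substrate, 0.5 h, fluorescence intensity; signal loss fitted versus acetonitrile. Screened in duplicate at 10 uM, then actives run in concentration-response up to 20 uM.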

[5] = target: human CYP2J2, CYP2J2 (gene 1573) (UniProt P51589); test: NVS_ADME_hCYP2J2: NovaScreen (NVS) CYP450-related Enzyme Activity (ADME) Assay for human CYP2J2 (AID 2283106)
Summary of the method: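 Cell-free assay of recombinant CYP2J2 with a fluorogenic substrate, read 1 h after dosing; loss of signal versus acetonitrile. Primary screen at 10 uM in duplicate, then concentration-response up to 20 uM for chemicals passing threshold (e.g., 30% inhibition).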

[6] = target: rat CYP2C12, Cyp2c12 (gene 25011) (UniProt P11510); test: NVS_ADME_rCYP2C12: NovaScreen (NVS) CYP450-related Enzyme Activity (ADME) Assay for rat CYP2C12 (AID 2283119)
Summary of the method: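 Cell-free recombinant rat CYP2C12 activity read by fluorescence 0.5 h after dosing; loss of signal versus acetonitrile control. Primary screen in duplicate at 10 uM; actives then run in concentration-response format.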

[7] = target: rat CYP2D1, Cyp2d1 (gene 266684) (UniProt P10633); test: NVS_ADME_rCYP2D1: NovaScreen (NVS) CYP450-related Enzyme Activity (ADME) Assay for rat CYP2D1 (AID 2283122)
Summary of the method: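 Cell-free fluorescence enzyme-activity assay on extracted rat CYP2D1 protein, read 0.75 h after dosing. Primary screen in duplicate at 10 uM; qualifying chemicals then run in concentration-response to 20 uM max, loss-of-signal versus acetonitrile baseline.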

[8] = target: human Matrix Metalloproteinase-1 (MMP1), MMP1 (gene 4312) (UniProt P03956); test: NVS_ENZ_hMMP1: NovaScreen (NVS) Enzymatic Assay for human Matrix Metalloproteinase-1 (MMP1) (AID 2283181)
Summary of the method: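 Human MMP1 enzyme activity measured by fluorescence 1 h after dosing, cell-free, with a specific substrate. Screened in duplicate at 25 uM; hits (e.g. 30% inhibition) run in concentration-response up to 50 uM; loss of signal versus DMSO.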

[9] = target: Norway rat Vesicular Monoamine Transporter (VMAT2), neurotransmitter transporter, Slc18a2 (gene 25549) (UniProt Q01827); test: NVS_TR_rVMAT2: NovaScreen (NVS) Transporter Assay for Norway rat Vesicular Monoamine Transporter (VMAT2), neurotransmitter transporter (AID 2283376);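 further: actives lower the bound radioligand signal below the DMSO level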
Summary of the method: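 Radioligand displacement binding on rat forebrain tissue preparation, filter-based scintillation read-out 1 hour after dosing. Primary screen in duplicate at 25 uM, then concentration series for actives; loss of signal versus DMSO.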

[10] = target: Cellular tumor antigen p53 (Homo sapiens) (UniProt P04637); test: TOX21_p53_BLA_p3_ratio: Tox21 HCT-116 p53 Agonism Beta-lactamase Assay, Ratio, Phase 3 (AID 2283596)
Summary of the method: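 HCT116 p53-bla cells (4000/well) given compound in DMSO (217-fold dilution) after 5 h, incubated 16 h at 37C. CCF4-AM substrate 2 h at room temperature; 460/530 nm emission ratio, gain fitted against DMSO.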

[11] = target: Cellular tumor antigen p53 (Homo sapiens) (UniProt P04637); test: TOX21_p53_BLA_p4_ratio: Tox21 HCT-116 p53 Agonism Beta-lactamase Assay, Ratio, Phase 4 (AID 2283601)
Summary of the method: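 HCT-116 p53 beta-lactamase reporter cells (4000/well) preincubated 5 h, then compound (217-fold dilution of DMSO stock) for 16 h at 37C. CCF4-AM substrate added 2 h at room temperature; 460/530 nm emission ratio fitted upward versus DMSO.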

[12] = ATG_M_32_XSP2: Attagene TRANS-FACTORIAL Multi-Species (XSP2) HepG2 Assay for M19 Transcription Factor (Internal Marker) (AID 2283826)
Summary of the method: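 HepG2 cells transiently transfected with GAL4-UAS reporter units; XSP2 panel included 3 nM 6-alpha-fluorotestosterone and 1.5 nM norgestrel for androgen receptor stimulation. Reporter mRNA read 24 h post-dosing by RT-PCR/capillary electrophoresis; fitted upward versus DMSO.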

[13] = CCTE_Harrill_HTTr_Apoptosis_PRF_DMEM_12hr: (Pilot) CCTE's 12-hour Apoptosis Assessment for the High-Throughput Transcriptomics (HTTr) Platform, in MCF-7 cells cultured in phenol red-free DMEM + 10% charcoal-stripped fetal bovine serum, Harrill Lab (AID 2283985; active means hit-call score of the fitted dose curve at least 0.9, where 1 is the maximum; inactive means score below 0.9)
Summary of the method: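 MCF-7 cells in phenol red-free DMEM with 10% charcoal-stripped FBS, eight-point dilution series, 12 h exposure. Caspase-3/7 activation imaged by high content imaging with CellEvent Green reagent; bidirectional fit vs DMSO.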

[14] = target: human Ephrin type-A Receptor 2 (EphA2), EPHA2 (gene 1969) (UniProt P29317); test: NVS_ENZ_hEphA2: NovaScreen (NVS) Enzymatic Assay for human Ephrin type-A Receptor 2 (EphA2) (AID 2283155)
Summary of the method: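 Cell-free recombinant EphA2 kinase with specific substrate, 1 h, fluorescence with electrophoretic mobility-shift separation of substrate and product. Primary screen at 25 uM in duplicate; hits retested in singleton concentration-response up to 50 uM, referenced to DMSO.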

[15] = target: human Protein Tyrosine Phosphatase Non-receptor Type 2 (PTPN2), PTPN2 (gene 5771) (UniProt P17706); test: NVS_ENZ_hPTPN2: NovaScreen (NVS) Enzymatic Assay for human Protein Tyrosine Phosphatase Non-receptor Type 2 (PTPN2) (AID 2283207)
Summary of the method: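 Cell-free recombinant enzyme with fluorescent substrate, product separated by electrophoretic mobility shift; read 1 h after dosing. Primary screen single concentration (25 uM) in duplicate; actives followed in concentration series; loss of signal versus DMSO.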

[16] = system: rat Monoamine Oxidase, MAO-A, Central (MAOAC), gene 29253; test: NVS_ENZ_rMAOAC: NovaScreen (NVS) Enzymatic Assay for rat Monoamine Oxidase, MAO-A, Central (MAOAC) (AID 2283243);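 further: potency refers to inhibition seen as signal drop below DMSO baseline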
Summary of the method: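 Steps: rat brain protein extract dosed with test chemical (25 uM, duplicate, primary); incubated 1.5 h; radiolabelled product separated from substrate and counted. Signal loss versus DMSO scored as inhibition.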

human CYP2J2, CYP2J2 (gene 1573), sequence (P51589 whole entry, looked up): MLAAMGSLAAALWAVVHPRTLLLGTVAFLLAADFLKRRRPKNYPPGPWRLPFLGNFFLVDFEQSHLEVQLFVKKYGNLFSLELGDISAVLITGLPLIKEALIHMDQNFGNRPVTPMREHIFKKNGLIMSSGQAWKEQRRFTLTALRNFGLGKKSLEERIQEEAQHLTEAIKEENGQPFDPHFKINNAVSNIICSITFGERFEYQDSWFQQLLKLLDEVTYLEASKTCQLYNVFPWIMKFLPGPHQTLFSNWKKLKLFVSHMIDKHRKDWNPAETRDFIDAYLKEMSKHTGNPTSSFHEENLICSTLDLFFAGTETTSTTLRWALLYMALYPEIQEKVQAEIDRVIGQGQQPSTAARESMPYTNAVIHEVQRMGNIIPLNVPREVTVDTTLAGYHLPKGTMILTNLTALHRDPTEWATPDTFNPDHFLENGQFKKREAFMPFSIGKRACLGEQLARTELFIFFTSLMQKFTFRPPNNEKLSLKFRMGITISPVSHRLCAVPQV
Cellular tumor antigen p53 (Homo sapiens), sequence (P04637 whole entry, looked up): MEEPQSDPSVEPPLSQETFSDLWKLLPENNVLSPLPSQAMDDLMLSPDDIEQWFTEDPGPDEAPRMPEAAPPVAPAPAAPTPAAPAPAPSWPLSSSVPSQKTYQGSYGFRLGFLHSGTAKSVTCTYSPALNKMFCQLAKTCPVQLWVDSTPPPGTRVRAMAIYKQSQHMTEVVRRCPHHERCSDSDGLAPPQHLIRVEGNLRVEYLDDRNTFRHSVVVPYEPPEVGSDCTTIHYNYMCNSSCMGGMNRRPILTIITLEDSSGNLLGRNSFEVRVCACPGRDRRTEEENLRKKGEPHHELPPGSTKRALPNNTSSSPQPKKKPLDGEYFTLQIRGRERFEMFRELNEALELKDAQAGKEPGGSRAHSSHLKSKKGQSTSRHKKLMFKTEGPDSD
Cytochrome P450 2C18 (Homo sapiens), sequence (P33260 whole entry, looked up): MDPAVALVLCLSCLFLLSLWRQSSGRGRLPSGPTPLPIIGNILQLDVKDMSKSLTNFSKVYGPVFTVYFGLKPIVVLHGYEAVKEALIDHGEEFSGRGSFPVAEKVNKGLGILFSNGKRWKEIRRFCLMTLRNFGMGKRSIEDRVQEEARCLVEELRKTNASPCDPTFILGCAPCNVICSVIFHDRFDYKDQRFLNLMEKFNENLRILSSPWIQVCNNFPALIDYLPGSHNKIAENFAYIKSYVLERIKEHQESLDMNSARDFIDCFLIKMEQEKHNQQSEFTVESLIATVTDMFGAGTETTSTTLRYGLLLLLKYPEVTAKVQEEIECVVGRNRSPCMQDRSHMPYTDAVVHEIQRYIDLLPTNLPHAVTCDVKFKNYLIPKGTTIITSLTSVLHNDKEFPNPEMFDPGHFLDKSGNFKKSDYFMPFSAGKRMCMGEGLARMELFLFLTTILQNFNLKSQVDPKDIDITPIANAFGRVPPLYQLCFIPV
Androgen receptor (Homo sapiens), sequence (P10275 whole entry, looked up, the tested form may be a part): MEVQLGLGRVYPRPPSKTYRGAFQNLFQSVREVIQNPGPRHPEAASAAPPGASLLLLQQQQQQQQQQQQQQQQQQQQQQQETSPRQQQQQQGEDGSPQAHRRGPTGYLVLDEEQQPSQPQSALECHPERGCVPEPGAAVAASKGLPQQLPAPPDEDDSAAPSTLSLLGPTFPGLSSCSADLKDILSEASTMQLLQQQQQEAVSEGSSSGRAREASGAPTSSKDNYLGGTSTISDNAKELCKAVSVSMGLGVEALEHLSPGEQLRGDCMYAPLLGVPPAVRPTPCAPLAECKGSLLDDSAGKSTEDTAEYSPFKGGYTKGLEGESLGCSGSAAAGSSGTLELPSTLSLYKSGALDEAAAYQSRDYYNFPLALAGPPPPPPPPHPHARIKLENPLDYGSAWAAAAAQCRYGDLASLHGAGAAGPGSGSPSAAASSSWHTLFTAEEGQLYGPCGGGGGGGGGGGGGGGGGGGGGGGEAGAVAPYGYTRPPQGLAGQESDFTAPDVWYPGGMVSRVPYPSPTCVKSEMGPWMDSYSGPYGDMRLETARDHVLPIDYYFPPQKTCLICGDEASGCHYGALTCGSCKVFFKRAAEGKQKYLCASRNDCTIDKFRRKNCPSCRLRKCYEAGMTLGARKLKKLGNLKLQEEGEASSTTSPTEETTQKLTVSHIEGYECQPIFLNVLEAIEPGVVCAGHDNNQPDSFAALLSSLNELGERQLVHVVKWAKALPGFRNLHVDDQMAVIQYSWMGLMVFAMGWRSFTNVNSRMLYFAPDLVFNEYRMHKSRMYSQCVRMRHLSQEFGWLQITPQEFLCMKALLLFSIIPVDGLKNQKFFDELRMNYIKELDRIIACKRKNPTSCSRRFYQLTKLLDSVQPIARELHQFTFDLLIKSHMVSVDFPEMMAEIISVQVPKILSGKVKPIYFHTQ
rat CYP2C12, Cyp2c12 (gene 25011), sequence (P11510 whole entry, looked up): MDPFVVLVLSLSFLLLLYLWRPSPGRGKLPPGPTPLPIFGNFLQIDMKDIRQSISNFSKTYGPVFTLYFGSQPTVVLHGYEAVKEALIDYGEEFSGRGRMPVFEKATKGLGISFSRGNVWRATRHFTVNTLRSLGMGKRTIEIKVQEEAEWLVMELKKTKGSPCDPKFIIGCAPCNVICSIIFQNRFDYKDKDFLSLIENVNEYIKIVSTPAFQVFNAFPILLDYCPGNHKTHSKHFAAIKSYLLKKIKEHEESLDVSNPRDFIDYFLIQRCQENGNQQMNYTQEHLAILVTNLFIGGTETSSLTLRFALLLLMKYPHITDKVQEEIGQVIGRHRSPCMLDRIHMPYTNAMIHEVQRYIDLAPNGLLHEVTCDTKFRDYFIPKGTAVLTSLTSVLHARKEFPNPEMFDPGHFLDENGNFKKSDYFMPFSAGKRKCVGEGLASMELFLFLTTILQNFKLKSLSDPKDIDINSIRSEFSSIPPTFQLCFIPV
human Matrix Metalloproteinase-1 (MMP1), MMP1 (gene 4312), sequence (P03956 whole entry, looked up): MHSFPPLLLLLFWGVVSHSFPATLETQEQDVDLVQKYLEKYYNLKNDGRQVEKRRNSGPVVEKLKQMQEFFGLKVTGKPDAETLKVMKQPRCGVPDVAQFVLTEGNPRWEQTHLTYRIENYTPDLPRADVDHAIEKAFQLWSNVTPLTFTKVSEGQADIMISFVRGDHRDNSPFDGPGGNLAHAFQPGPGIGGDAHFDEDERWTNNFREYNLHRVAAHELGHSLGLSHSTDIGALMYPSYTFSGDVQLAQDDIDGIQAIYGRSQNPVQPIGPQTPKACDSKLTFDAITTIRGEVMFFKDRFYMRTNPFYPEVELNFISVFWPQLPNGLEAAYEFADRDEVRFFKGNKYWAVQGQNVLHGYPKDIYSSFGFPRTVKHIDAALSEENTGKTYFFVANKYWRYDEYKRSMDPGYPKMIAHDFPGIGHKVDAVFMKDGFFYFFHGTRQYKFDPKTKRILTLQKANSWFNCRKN
rat CYP2D1, Cyp2d1 (gene 266684), sequence (P10633 whole entry, looked up): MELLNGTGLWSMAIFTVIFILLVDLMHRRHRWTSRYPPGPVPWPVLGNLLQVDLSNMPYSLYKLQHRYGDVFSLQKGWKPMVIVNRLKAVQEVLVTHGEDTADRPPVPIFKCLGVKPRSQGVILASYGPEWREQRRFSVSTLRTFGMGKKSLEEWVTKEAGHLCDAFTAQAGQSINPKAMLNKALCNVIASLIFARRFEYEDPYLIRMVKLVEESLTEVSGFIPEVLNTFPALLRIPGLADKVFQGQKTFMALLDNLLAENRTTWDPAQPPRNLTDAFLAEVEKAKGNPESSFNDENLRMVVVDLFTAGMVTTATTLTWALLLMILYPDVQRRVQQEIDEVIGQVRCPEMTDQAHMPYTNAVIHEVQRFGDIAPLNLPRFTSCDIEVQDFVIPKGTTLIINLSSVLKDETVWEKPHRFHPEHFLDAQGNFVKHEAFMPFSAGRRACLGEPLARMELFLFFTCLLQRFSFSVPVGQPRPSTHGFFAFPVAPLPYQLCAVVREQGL
human Ephrin type-A Receptor 2 (EphA2), EPHA2 (gene 1969), sequence (P29317 whole entry, looked up): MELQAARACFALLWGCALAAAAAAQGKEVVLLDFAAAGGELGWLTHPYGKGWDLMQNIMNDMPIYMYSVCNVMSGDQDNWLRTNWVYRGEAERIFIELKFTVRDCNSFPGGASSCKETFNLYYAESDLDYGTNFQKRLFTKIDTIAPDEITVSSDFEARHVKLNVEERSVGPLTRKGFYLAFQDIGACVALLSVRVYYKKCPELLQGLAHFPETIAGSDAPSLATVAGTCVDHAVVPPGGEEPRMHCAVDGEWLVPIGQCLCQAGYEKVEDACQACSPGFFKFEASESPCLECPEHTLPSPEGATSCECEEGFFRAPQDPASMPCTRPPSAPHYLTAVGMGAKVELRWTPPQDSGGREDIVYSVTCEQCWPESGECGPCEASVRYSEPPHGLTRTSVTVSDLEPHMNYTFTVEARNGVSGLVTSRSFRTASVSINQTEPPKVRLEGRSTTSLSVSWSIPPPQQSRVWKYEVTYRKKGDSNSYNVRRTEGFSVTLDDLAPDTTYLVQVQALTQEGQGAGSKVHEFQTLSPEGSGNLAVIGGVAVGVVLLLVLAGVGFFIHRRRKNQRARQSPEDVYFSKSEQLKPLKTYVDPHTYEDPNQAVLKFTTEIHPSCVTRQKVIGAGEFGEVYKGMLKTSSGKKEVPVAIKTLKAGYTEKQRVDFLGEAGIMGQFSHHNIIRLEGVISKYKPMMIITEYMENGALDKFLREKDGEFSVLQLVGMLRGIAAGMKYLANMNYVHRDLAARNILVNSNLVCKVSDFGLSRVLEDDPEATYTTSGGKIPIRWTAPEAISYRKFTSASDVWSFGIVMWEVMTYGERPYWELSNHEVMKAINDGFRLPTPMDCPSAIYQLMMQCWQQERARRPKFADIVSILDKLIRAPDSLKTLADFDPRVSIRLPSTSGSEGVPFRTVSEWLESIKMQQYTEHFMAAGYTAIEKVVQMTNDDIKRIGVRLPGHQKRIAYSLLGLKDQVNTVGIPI

Structure (SMILES): OCC(F)(F)C(F)(F)C(F)(F)C(F)(F)C(F)(F)C(F)(F)C(F)(F)C(F)(F)C(F)(F)C(F)(F)C(F)(F)F
- outcome [1]: inactive
- outcome [2]: inactive

Structure (SMILES): OC(O)C(F)(F)C(F)(F)F
- outcome [1]: inactive
- outcome [2]: inactive

Structure (SMILES): NC(=O)C(F)(F)C(F)(F)C(F)(F)C(F)(F)F
- outcome [1]: inactive
- outcome [2]: inactive

Structure (SMILES): N=C(N)C(F)(F)C(F)(F)C(F)(F)C(F)(F)C(F)(F)C(F)(F)C(F)(F)F
- outcome [1]: inactive
- outcome [2]: inactive

Structure (SMILES): O=C(O)C(F)(F)C(F)(F)C(F)(F)F
- outcome [1]: inactive
- outcome [2]: inactive

Structure (SMILES): C[Si](C)(C)C(F)(F)C(F)(F)C(F)(F)F
- outcome [1]: inactive
- outcome [2]: inactive

Structure (SMILES): O=P(O)(O)CCC(F)(F)C(F)(F)C(F)(F)C(F)(F)C(F)(F)C(F)(F)F
- outcome [1]: inactive
- outcome [2]: inactive

Structure (SMILES): NC(=O)C(F)(F)C(F)(F)C(F)(F)C(F)F
- outcome [1]: inactive
- outcome [2]: inactive

Structure (SMILES): FC(F)=C(F)C(F)(F)C(F)(F)C(F)(F)C(F)(F)C(F)(F)C(F)(F)F
- outcome [1]: inactive
- outcome [2]: inactive

Structure (SMILES): C=CCOC(Cn1ccnc1)c1ccc(Cl)cc1Cl (centres undefined)
- AC50 [3]: 427 nM (active)
- AC50 [4]: 6.22 µM (active)
- AC50 [5]: 166 nM (active)
- AC50 [6]: 2.13 µM (active)
- AC50 [7]: 3.58 µM (active)
- AC50 [8]: 14 µM (active)
- AC50 [9]: 12 µM (active)
- AC50 [10]: 83 µM (active) and 73.3 µM (active)
- outcome [10]: inactive
- AC50 [11]: 80.8 µM (active) and 83.9 µM (active)
- outcome [11]: inactive
- outcome [12]: inactive
- outcome [13]: inactive

Structure (SMILES): CCOC(=O)NCCOc1ccc(Oc2ccccc2)cc1
- AC50 [3]: 4500 nM (active)
- outcome [5]: inactive
- outcome [14]: inactive
- outcome [15]: inactive

Structure (SMILES): CCN(CCO)S(=O)(=O)C(F)(F)C(F)(F)C(F)(F)C(F)(F)C(F)(F)C(F)(F)C(F)(F)C(F)(F)F
- outcome [1]: inactive
- outcome [2]: inactive

Structure (SMILES): C#C[C@]1(O)CC[C@H]2[C@@H]3CCc4cc(O)ccc4[C@H]3CC[C@@]21C
- AC50 [3]: 1.46 µM (active) and 1.72 µM (active)
- outcome [3]: inactive
- AC50 [5]: 878 nM (active) and 2.68 µM (active) and 672 nM (active)
- outcome [16]: inactive

Structure (SMILES): C=C(C)C(=O)OCC(F)(F)C(F)(F)C(F)(F)F
- outcome [1]: inactive
- outcome [2]: inactive

Structure (SMILES): O=S(=O)(O)CCC(F)(F)C(F)(F)C(F)(F)C(F)(F)C(F)(F)C(F)(F)F
- outcome [1]: inactive
- outcome [2]: inactive

Structure (SMILES): O=S(=O)(OCC(F)(F)F)C(F)(F)C(F)(F)C(F)(F)C(F)(F)F
- outcome [1]: inactive
- outcome [2]: inactive

Structure (SMILES): OCCCC(F)(F)C(F)(F)C(F)(F)F
- outcome [1]: inactive
- outcome [2]: inactive
